Data reported in PubChem BioAssay AID588689 (Southern Research Specialized Biocontainment Screening …, 2011).
In all, about 340,000 compounds went through this assay and about 1,000 (0.29%) were called active. Rule as the data show it: inconclusive = inhibition above about 29% without an active follow-up result; inactive = below that. The list is a sample of the results. Measured potencies and affinities stand elsewhere.

Target: Genome polyprotein (Dengue virus type 2 (strain 16681-PDK53)) (UniProt P29991)
Sequence (P29991 whole entry, looked up): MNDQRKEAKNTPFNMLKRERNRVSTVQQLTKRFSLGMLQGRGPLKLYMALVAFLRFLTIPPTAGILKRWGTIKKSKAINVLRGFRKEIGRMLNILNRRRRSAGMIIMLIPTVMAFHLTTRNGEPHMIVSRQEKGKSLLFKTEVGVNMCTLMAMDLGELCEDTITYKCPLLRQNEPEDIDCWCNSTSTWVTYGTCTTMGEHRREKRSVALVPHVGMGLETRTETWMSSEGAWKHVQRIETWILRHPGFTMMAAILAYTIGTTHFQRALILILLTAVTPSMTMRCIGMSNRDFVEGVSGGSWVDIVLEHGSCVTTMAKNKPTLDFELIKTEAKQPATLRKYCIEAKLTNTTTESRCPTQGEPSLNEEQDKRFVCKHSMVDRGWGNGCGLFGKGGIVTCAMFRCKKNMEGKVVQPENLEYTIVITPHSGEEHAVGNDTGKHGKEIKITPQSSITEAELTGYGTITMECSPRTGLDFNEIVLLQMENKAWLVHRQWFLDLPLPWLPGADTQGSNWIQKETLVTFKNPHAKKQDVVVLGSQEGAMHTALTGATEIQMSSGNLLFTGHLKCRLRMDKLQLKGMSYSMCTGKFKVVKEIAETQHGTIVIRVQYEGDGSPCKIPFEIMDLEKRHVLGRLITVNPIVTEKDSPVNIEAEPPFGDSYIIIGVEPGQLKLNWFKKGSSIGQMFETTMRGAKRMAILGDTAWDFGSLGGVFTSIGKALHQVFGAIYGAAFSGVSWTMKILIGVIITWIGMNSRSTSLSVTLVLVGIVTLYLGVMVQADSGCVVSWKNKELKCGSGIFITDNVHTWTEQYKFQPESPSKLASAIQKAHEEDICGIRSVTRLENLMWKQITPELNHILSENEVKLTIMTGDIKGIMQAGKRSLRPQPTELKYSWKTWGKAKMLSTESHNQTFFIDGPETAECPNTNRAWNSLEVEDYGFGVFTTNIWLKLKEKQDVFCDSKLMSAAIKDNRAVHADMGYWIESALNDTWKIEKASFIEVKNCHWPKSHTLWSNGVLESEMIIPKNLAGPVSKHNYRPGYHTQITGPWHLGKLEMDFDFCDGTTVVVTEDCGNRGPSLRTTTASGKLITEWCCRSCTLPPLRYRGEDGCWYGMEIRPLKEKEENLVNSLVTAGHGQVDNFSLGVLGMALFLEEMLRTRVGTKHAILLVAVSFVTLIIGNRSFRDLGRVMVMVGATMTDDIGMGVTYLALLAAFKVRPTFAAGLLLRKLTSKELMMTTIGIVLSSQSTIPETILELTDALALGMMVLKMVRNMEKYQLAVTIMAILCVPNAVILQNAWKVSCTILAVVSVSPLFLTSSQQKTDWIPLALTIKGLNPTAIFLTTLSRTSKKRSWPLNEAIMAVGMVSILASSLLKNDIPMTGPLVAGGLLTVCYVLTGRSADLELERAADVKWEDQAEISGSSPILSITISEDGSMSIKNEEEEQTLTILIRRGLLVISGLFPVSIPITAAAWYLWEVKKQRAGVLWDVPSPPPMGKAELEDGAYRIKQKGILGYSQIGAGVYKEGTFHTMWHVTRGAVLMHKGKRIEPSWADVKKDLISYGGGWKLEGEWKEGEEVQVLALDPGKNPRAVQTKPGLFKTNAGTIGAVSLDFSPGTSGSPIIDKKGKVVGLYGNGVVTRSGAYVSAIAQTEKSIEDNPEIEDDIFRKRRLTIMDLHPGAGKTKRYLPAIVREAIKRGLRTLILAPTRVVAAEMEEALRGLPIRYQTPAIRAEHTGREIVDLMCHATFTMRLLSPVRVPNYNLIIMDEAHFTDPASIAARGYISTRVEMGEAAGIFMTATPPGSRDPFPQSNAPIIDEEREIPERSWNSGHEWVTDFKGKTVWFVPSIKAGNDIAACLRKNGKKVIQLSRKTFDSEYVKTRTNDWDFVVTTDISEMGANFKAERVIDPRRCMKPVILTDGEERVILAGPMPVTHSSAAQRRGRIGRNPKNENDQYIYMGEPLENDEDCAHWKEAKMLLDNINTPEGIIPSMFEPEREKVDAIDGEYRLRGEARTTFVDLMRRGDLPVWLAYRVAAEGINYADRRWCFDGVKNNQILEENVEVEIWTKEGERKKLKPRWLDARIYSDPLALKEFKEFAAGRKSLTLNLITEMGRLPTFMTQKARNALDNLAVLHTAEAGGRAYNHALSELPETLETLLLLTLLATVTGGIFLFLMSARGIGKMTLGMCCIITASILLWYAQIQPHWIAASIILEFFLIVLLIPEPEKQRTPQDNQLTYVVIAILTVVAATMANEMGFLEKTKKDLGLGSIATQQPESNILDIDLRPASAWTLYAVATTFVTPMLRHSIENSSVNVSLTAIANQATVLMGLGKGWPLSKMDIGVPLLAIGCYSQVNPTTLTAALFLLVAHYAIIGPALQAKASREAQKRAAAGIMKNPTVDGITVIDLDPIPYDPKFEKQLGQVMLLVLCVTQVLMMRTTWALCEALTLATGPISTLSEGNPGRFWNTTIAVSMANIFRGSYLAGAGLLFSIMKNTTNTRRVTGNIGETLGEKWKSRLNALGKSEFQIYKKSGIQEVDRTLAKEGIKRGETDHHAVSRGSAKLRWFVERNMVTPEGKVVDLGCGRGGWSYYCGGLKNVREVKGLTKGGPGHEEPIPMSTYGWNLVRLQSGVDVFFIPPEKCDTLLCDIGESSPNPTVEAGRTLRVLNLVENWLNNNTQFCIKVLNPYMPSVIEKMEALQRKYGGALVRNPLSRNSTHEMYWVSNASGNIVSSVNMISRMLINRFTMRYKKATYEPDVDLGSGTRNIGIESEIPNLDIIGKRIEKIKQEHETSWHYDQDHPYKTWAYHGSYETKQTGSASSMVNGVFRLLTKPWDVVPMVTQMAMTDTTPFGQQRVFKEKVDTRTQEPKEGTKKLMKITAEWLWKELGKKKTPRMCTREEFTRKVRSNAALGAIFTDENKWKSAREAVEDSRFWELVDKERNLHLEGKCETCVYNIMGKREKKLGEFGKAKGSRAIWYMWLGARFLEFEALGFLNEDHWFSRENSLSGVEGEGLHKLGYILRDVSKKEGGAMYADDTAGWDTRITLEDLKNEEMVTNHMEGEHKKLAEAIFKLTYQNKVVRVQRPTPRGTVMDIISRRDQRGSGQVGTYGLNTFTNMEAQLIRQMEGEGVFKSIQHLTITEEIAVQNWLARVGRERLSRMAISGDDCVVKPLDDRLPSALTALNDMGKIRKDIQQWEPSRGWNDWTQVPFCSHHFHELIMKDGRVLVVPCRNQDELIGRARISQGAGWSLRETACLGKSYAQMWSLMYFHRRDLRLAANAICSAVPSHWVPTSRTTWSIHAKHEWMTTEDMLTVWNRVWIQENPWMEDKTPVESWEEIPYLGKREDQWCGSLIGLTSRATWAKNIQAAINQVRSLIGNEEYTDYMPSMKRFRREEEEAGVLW
Experiment: flavivirus cap methylation enzyme inhibition – biochemical, confirmation dose response, primary screen (AID 588689)
Conditions: Dengue-2 NS5 methyltransferase capping enzyme assay, at 25 µM, stronger effect = higher value
[1] = measured here: pilot screen replicate inhibition

| Compound | inhibition | inhibition [1] [%] |
| --- | --- | --- |
| C=CCN1CCN(C(c2cc(OC)ccc2OC)c2nnnn2CC2CCCO2)CC1 (configuration not stated) | 1.37% (inactive) | – |
| COc1ccc(-c2ccc(=O)n(Cc3ccccc3)n2)cc1 | -0.78% (inactive) | – |
| C=CCn1c(CC(C)(C)C)nc2ccccc21 | -5.1% (inactive) | – |
| Cc1ccc(S(=O)(=O)N2CCCN(C(=O)c3ccc(-n4nccc4C)cc3)CC2)cc1 | -5.13% (inactive) | – |
| CCOC(=O)C1CCCN(C(=O)/C(=C/c2ccco2)NC(=O)c2ccccc2)C1 (configuration not stated) | -14.3% (inactive) | – |
| CC[n+]1c(/C=C(\C)OC)sc2ccccc21 | 2.92% (inactive) | – |
| O=C(COC(=O)/C=C/c1ccccc1Cl)NC(=O)NC1CCCC1 | -7.24% (inactive) | – |
| COCCNC(=O)CN1C(=O)CSc2ccc(S(=O)(=O)N3CCOCC3)cc21 | 0.89% (inactive) | – |
| COc1ccc(C(=O)N2CCN(c3ccc(NC(=O)c4ccco4)cc3)CC2)cc1 | 0% (inactive) | – |
| COc1cc(O)c2c(c1)OC(C)(C)CC2=O | -2.94% (inactive) | – |
| CC1(C)CC(=O)c2c(O)cc(O)cc2O1 | -4.17% (inactive) | – |
| N#CCCN(C(=O)COC(=O)CNS(=O)(=O)c1ccc2ccccc2c1)c1ccccc1 | 1.1% (inactive) | – |
| N#CCc1ccc(NC(=O)Cn2c(=O)oc3ccccc32)cc1 | -3.26% (inactive) | -4.87 |
| COc1ccc(S(=O)(=O)N2CCCC2)c(Cl)c1Cl | -8.19% (inactive) | – |
| COc1ccc(OC)c(-c2cc(C(=O)Nc3sc4c(c3C#N)CCC(C)C4)c3ccccc3n2)c1 (configuration not stated) | -5.61% (inactive) | – |
| CCC1CCc2c(sc(NC(=O)C3CC=CCC3C(=O)O)c2C#N)C1 (configuration not stated) | 27.5% (inactive) | – |
| CC1CCc2c(sc(NC(=O)c3ccccc3C(=O)O)c2C#N)C1 (configuration not stated) | -0.74% (inactive) | – |
| N#Cc1c(NC(=O)C2CC=CCC2C(=O)O)sc2c1CCCCCC2 (configuration not stated) | 5.78% (inactive) | – |
| COc1ccc(-c2cc(C(=O)Nc3sc4c(c3C#N)CCCC4)c3ccccc3n2)cc1OC | -4.06% (inactive) | – |
| CCC(C)(C)C1CCc2c(sc(NC(=O)c3ccoc3C)c2C(N)=O)C1 (configuration not stated) | -3.22% (inactive) | – |
| CCOc1ccc(-c2cccc(NC(=O)COc3ccc(Cl)cc3)c2)nn1 | -5.43% (inactive) | – |
| COc1ccc(/C=C/C(=O)c2cc(Br)ccc2O)cc1OC | 0.78% (inactive) | – |
| Cc1cccc(-n2nnnc2SCC(=O)Nc2cccc(S(N)(=O)=O)c2)c1 | 0% (inactive) | – |
| Cc1ccc(NC(=S)NCC2CCCO2)cc1 (configuration not stated) | -18% (inactive) | – |

| Compound | inhibition | inhibition [1] [%] |
| --- | --- | --- |
| C[C@H](CO)N1C[C@H](C)[C@@H](CN(C)Cc2ccc(C(=O)O)cc2)Oc2c(NS(=O)(=O)c3cccs3)cccc2C1=O | 2.31% (inactive) | -3.33 |
| CC1(C)CC(=O)C(C#N)=C(NCCCO)C1 | -3.49% (inactive) | – |
| CC(C)=NNC1=NC(C)(C)Cc2ccccc21 | 3.83% (inactive) | – |
| C=CCOC(=O)C(=O)/C=C/c1csc2ccccc12 | 23.7% (inactive) | – |
| O=C1Nc2ccccc2/C1=C/c1ccccc1Cl | -2.65% (inactive) | – |
| O=Cc1c(Cl)cccc1Cl | 0% (inactive) | – |
| O=C1NC(=O)/C(=C/c2ccccc2Cl)N1 | -5.96% (inactive) | – |
| O=C1NC(=S)NC(=O)C1=Cc1ccccc1C(=O)O | 1.94% (inactive) | – |
| O=C1NC(=S)NC1=Cc1ccc(Cl)cc1Cl | -0.78% (inactive) | – |
| C/C=C/C=C\C(=O)Nc1cccc(C2=NOC3(C2)C[C@H](C(N)=O)N(C(=O)/C=C/C)C3)c1 (some centres not stated) | -9.17% (inactive) | – |
| CCOC(=O)c1c(S(=O)(=O)N(C)C2CCCCC2)c(C)n(C)c1C | -7.99% (inactive) | – |
| CC(C)(CNC(=O)c1cc(Cl)c(O)c(Cl)c1)N1CCCCC1 | 3.57% (inactive) | – |
| N=C1/C(=C\c2ccc(OC(=O)c3ccccc3Cl)cc2)C(=O)N=C2SC(N3CCOCC3)=NN12 | 34.8% (inactive) | – |
| CCC1=NN2C(=N)/C(=C\c3ccc(OCCOc4ccc(NC(C)=O)cc4)c(OC)c3)C(=O)N=C2S1 | 4.57% (inactive) | – |
| Cc1ccc(C(=O)Oc2ccc(/C=C3\C(=N)N4N=C(N5CCOCC5)SC4=NC3=O)cc2)cc1 | 9.04% (inactive) | – |
| N=C1/C(=C\c2ccc(OC(=O)c3ccc(F)cc3)cc2)C(=O)N=C2SC(N3CCCC3)=NN12 | -2.77% (inactive) | – |
| N=C1/C(=C\c2ccc(OC(=O)c3ccccc3)cc2)C(=O)N=C2SC(N3CCOCC3)=NN12 | 3.46% (inactive) | – |
| CCC1=NN2C(=N)/C(=C/c3ccc(OS(=O)(=O)c4ccccc4)c(OC)c3)C(=O)N=C2S1 | 4.04% (inactive) | – |
| COCCN(CCOC)S(=O)(=O)c1ccc(C(=O)NCCCN2CCOCC2)cc1 | -2.15% (inactive) | – |
| O=C(c1ccco1)N1CCN(C(=S)Nc2ccccc2Cl)CC1 | 1.93% (inactive) | – |
| Cc1cc2n(n1)C(c1ccsc1)Nc1ccccc1-2 (configuration not stated) | -9.35% (inactive) | – |
| C/C(=C\COc1cc(=O)[nH]c2ccccc12)CCC(O)C(C)(C)O (configuration not stated) | -11.2% (inactive) | – |
| Cc1nc2ccccc2n1CC(=O)NC(C)C1CC2CCC1C2 (configuration not stated) | -6.66% (inactive) | – |
| C=CCn1c(SCc2ccc(F)cc2)nc2c1c(=O)[nH]c(=O)n2C | -3.48% (inactive) | – |

| Compound | inhibition | inhibition [1] [%] |
| --- | --- | --- |
| Cc1nn(CC(=O)Nc2cccnc2)c(C)c1[N+](=O)[O-] | -9.49% (inactive) | – |
| C/C(=N/NC(=O)Cc1ccccc1)c1ccc(C)s1 | 5.19% (inactive) | – |
| O=C1ON=C(c2ccccc2)/C1=C/c1ccc(O)c(O)c1 | 28.7% (inactive) | – |
| Cc1ccc(C2=NOC(=O)/C2=C\c2ccccc2)cc1 | 27.9% (inactive) | – |
| O=C1ON=C(c2ccccc2)/C1=C/c1ccccc1 | 27% (inactive) | 8.25 |
| O=C1ON=C(c2ccccc2)/C1=C/c1ccc(O)cc1 | 42% (inactive) | 20.8 |
| O=c1[nH]c2cc(Cl)cc(Cl)c2[nH]c1=O | -3.92% (inactive) | – |
| CSc1nc(N(C)C)nc(N(C#N)CCOC(C)=O)n1 | 0.74% (inactive) | – |
| COc1ccc(NS(=O)(=O)c2cc(NC(=O)[C@@H](NC(=O)c3ccccc3)C(C)C)ccc2C)cc1 | -3.89% (inactive) | – |
| COc1ccc(CN=Cc2c(C(=O)O)[nH]c3ccccc23)cc1 | -3.12% (inactive) | – |
| Cc1[nH]c2ccccc2c1SCC(=O)O | -8.76% (inactive) | – |
| O=C(O)c1[nH]c2ccccc2c1-c1ccccc1 | -4.76% (inactive) | – |
| CC(=O)Nc1c(C(=O)O)[nH]c2ccccc12 | -4.8% (inactive) | – |
| O=C(O)CCc1c(C(=O)O)[nH]c2ccccc12 | -0.56% (inactive) | – |
| COc1cc(C(NC(C)=O)NC(C)=O)ccc1OCc1ccccc1 | -12.5% (inactive) | – |
| COc1cc(CC(=O)O)ccc1OCc1ccccc1 | -5.48% (inactive) | – |
| C=CCOc1ccc(C(c2c(C)n(C)n(-c3ccccc3)c2=O)c2c(C)n(C)n(-c3ccccc3)c2=O)cc1 | -3.27% (inactive) | – |
| COc1ccc2sc(N(CCCN(C)C)C(=O)c3ccc(C(=O)c4ccccc4)cc3)nc2c1 | 0% (inactive) | – |
| CN(Cc1ccccc1F)C(=O)C1CCCN(C(=O)c2ccc(Cl)cc2)C1 (configuration not stated) | 3.62% (inactive) | – |
| COc1ccc(NS(=O)(=O)c2ccc3c(c2)N(C(C)=O)CCS3)cc1 | -7.87% (inactive) | – |
| CCOc1nc(C)ccc1-c1noc(C)n1 | 0% (inactive) | – |
| COCc1c(Br)c(C)nc(OCC(=O)O)c1C#N | 0.8% (inactive) | – |
| CCCCN(C(=O)CCC(=O)Nc1cc(C)on1)C(C(=O)NC1CCCC1)c1ccc(F)cc1 (configuration not stated) | -14.2% (inactive) | – |
| N#Cc1cc2c(nc1SCc1cccc(Cl)c1)CCCCC2 | 4.4% (inactive) | – |

| Compound | inhibition | inhibition [1] [%] |
| --- | --- | --- |
| Cc1ccc(C(=O)OCC(=O)N2CCC(C)CC2)cc1S(=O)(=O)N1CCCCC1 | -4.55% (inactive) | – |
| CCCCSC1=N/C(=C/c2ccsc2)C(=O)N1c1ccccc1 | -1.97% (inactive) | – |
| Fc1cccc(COc2ccccc2C(=S)N2CCCC2)c1 | -5.22% (inactive) | – |
| Cc1[nH]c2ccccc2c1C(C[N+](=O)[O-])c1cccc(O)c1 (configuration not stated) | -3.77% (inactive) | – |
| CCS(=O)(=O)Nc1c(C(=O)O)[nH]c2ccccc12 | -0.33% (inactive) | – |
| C#CCOCCOCCOCCNc1nc(N2CCN(C(=O)[C@H](CO)n3cc([C@@H](N)C(C)C)nn3)CC2)nc(N2CCN(C(=O)[C@H](CCCCN)n3cc([C@@H](N)[C@H](C)CC)nn3)CC2)n1 | 0% (inactive) | – |
| Cc1ccc(/C=N/NC(=O)c2ccncc2)cc1 | -7.15% (inactive) | – |
| Cc1ccsc1/C=N/NC(=O)c1ccncc1 | -0.74% (inactive) | – |
| Cn1c(=O)c(/C(N)=N/OC(=O)c2ccccc2)cn(-c2ccccc2)c1=O | 0% (inactive) | – |
| CCc1nc2nc(C)c(NS(=O)(=O)c3ccc(C4CCCCC4)cc3)c(=O)n2[nH]1 | 7.51% (inactive) | – |
| Cc1nc2nc(C)c(NS(=O)(=O)c3ccc(C4CCCCC4)cc3)c(=O)n2[nH]1 | -5.01% (inactive) | – |
| Cc1cc(Br)ccc1NC(=O)c1ccc(-n2cncn2)c([N+](=O)[O-])c1 | 5.79% (inactive) | – |
| O=C(CCCCCNc1nc(=S)[nH]c2ccccc12)NCCC1=CCCCC1 | -4.45% (inactive) | – |
| CCCCn1c(N)c(N(CC(C)C)C(=O)C2CCCO2)c(=O)[nH]c1=O (configuration not stated) | -0.74% (inactive) | – |
| COc1cc2c(cc1OC)C1c3ccc(OC)c(OC)c3OCC1(O)C2 (configuration not stated) | 3.23% (inactive) | – |
| CCOc1ccc(NC(=O)CN(C)C(=O)c2ccncc2)cc1OCC | 4.54% (inactive) | – |
| O=C(CCOc1ccccc1)N1CCCC(Nc2ccccc2)C1 (configuration not stated) | -3.45% (inactive) | – |
| COc1cccc(CNC(=O)[C@H](C)NC(=O)C2CCN(S(=O)(=O)c3ccccc3)CC2)c1 | -6.35% (inactive) | – |
| CC12CCC(=O)N1C(C(=O)Nc1nccs1)CS2 (configuration not stated) | -5.93% (inactive) | – |
| O=C(O)CSc1nc(-c2ccccc2)nc2c1oc1ccccc12 | 5.73% (inactive) | – |
| Cc1nc(SCC(=O)O)c2oc3ccccc3c2n1 | -1.65% (inactive) | – |
